This is an account of results in PubChem BioAssay (NCI).

This is part of a sample that, as a whole, favours compounds with a hit. Of some 83,000 tested, about 20% had one in any assay.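 Compound tested at a single concentration for 48 hours in 96-well plates; a percent growth value below 10 was scored as active.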 Unmarked numbers belong to inactive results. Calls of active or inactive are those of the source.

Among the test systems are DU-145 prostate; K-562 leukemia; MALME-3M melanoma; MDA-MB-231 breast; RXF 393 renal; SF-268 CNS; SF-295 CNS; SF-539 CNS; UACC-257 melanoma; M14 melanoma; HCT-15 colon; HT29 colon; SNB-75 CNS; SNB-19 CNS; U251 CNS; PC-3 prostate; SK-MEL-5 melanoma; SK-MEL-28 melanoma; UACC-62 melanoma; LOX IMVI melanoma.
Common to all, as to assay: NCI-60 one-dose screen, 48 h (100 = growth as untreated, 0 = no growth, -100 = all killed)
Details in all cases: 10 µM unless noted

In the case of `N#CCNC(=O)c1ccc(-c2ccnc(Nc3ccc(N4CCOCC4)cc3)n2)cc1`, the growth in the experiment with DU-145 prostate is 18.6%; in the experiment with K-562 leukemia, 26.9%; in the experiment with MALME-3M melanoma, 33.2%; in the experiment on MDA-MB-231 breast, 19.8%; in the experiment on RXF 393 renal it was -62.8% (active); in the experiment on SF-268 CNS, 22.1%. Further, the growth in the experiment with SF-295 CNS is 49.5%; in the experiment on SF-539 CNS, -9.39% (active); with UACC-257 melanoma, 31.1%; in the experiment on M14 melanoma, 44%; with HCT-15 colon, 20.7%; with HT29 colon, 24.2%. Besides, the growth was -4.36% (active) with SNB-75 CNS; 50.8% in the experiment on SNB-19 CNS; 19.3% in the experiment with U251 CNS; 30.8% with PC-3 prostate; 25.1% in the experiment on SK-MEL-5 melanoma; 36.7% in the experiment with SK-MEL-28 melanoma.
In the case of `CN(c1ncccc1CNc1nc(Nc2ccc3c(c2)CC(=O)N3)ncc1C(F)(F)F)S(C)(=O)=O`, the growth in the experiment with DU-145 prostate was 11.2%; with K-562 leukemia it was 4.58% (active); in the experiment with MALME-3M melanoma it was -14.4% (active); in the experiment with MDA-MB-231 breast, 3.93% (active); in the experiment with RXF 393 renal it was -43.3% (active); in the experiment on SF-268 CNS it was 2.36% (active). The growth in the experiment on SF-295 CNS is 11.8%; in the experiment with SF-539 CNS it was -36% (active); in the experiment on UACC-257 melanoma it was -29.1% (active); with M14 melanoma it was -23.9% (active); in the experiment on HCT-15 colon it was 2.3% (active); in the experiment on HT29 colon, -28.4% (active). Also, the growth with SNB-75 CNS is -43.3% (active); in the experiment with U251 CNS, -0.121% (active); in the experiment with PC-3 prostate it was 7.2% (active); in the experiment on SK-MEL-5 melanoma, -38.3% (active); with UACC-62 melanoma, -64.6% (active); in the experiment on LOX IMVI melanoma, 2.21% (active). In the experiment with SK-MEL-28 melanoma, the growth was -16.1% (active).
Consider `CCS(=O)(=O)N1CCN(c2ccc(Nc3ncc(C(N)=O)c(NC4CC4)n3)cc2)CC1`, for which the growth in the experiment with DU-145 prostate is 88.5%; in the experiment with K-562 leukemia, 56.4%; in the experiment with MALME-3M melanoma, 76.7%; in the experiment with MDA-MB-231 breast, 69.6%; with RXF 393 renal it was 25.8%; in the experiment on SF-268 CNS it was 75.5%. The growth with SF-295 CNS was 61.9%; in the experiment on SF-539 CNS it was 53.5%; in the experiment with UACC-257 melanoma it was 101%; with M14 melanoma, 59.5%; with HCT-15 colon, 58.2%; in the experiment on HT29 colon it was 76.2%. Moreover, the growth is 88% in the experiment with SNB-75 CNS; 105% in the experiment on SNB-19 CNS; 93.4% in the experiment on U251 CNS; 92.4% in the experiment on PC-3 prostate; 101% with UACC-62 melanoma; 73.7% in the experiment with LOX IMVI melanoma.
As for `COC(=O)[C@H](Cc1ccc(O)cc1)NC(=O)[C@@H](OC)[C@@H]1Cc2cc3cc(OC4CC(OC5CC(O)C(O)C(C)O5)C(O)C(C)O4)c(C)c(O)c3c(O)c2C(=O)[C@H]1OC1CC(OC2CC(OC3CC(C)(O)C(O)C(C)O3)C(O)C(C)O2)C(O)C(C)O1` (stereo not given in full), the growth with DU-145 prostate is 15.8%; with K-562 leukemia, 7.28% (active); in the experiment on MALME-3M melanoma, -43% (active); with MDA-MB-231 breast it was 19.5%; in the experiment on RXF 393 renal, -71.5% (active); with SF-268 CNS, 20.7%. Also, the growth in the experiment with SF-295 CNS was 7.09% (active); in the experiment on SF-539 CNS, -27.1% (active); in the experiment with UACC-257 melanoma, 2.42% (active); in the experiment on M14 melanoma, -20.2% (active); in the experiment on HCT-15 colon, 47.5%; in the experiment with HT29 colon, 3.68% (active). Besides, the growth was -52.5% (active) in the experiment on SNB-75 CNS; 8.72% (active) in the experiment with SNB-19 CNS; 7.18% (active) in the experiment on U251 CNS; 13.4% in the experiment with PC-3 prostate; -53.1% (active) with UACC-62 melanoma; -31.2% (active) in the experiment with LOX IMVI melanoma. The growth in the experiment on SK-MEL-28 melanoma was -26.6% (active).
For `CCOc1ccc(N=C(C)Nc2ccc(OCC)cc2)cc1`, the growth in the experiment on DU-145 prostate was 114%; in the experiment on K-562 leukemia, 99.6%; in the experiment with MALME-3M melanoma it was 117%; in the experiment on MDA-MB-231 breast, 118%; in the experiment with RXF 393 renal, 113%; in the experiment on SF-268 CNS, 88.8%. Further, the growth is 107% in the experiment on SF-295 CNS; 118% with SF-539 CNS; 104% in the experiment on UACC-257 melanoma; 101% in the experiment on M14 melanoma; 92.1% in the experiment on HCT-15 colon; 109% in the experiment with HT29 colon. Further, the growth in the experiment on SNB-75 CNS was 80.5%; in the experiment on U251 CNS, 108%; with PC-3 prostate, 93.2%; with SK-MEL-5 melanoma, 109%; with UACC-62 melanoma, 104%; in the experiment with LOX IMVI melanoma it was 102%. For the same compound, in the experiment on SK-MEL-28 melanoma, the growth was 113%.
For the compound `Cc1csc(-c2nnc(Nc3ccc(Oc4ncccc4-c4ccnc(N)n4)cc3)c3ccccc23)c1`, the growth was 55.8% in the experiment on DU-145 prostate; 40% in the experiment on K-562 leukemia; 18.6% in the experiment on MALME-3M melanoma; 37.7% in the experiment on MDA-MB-231 breast; 8.98% (active) with RXF 393 renal; 58.3% in the experiment on SF-268 CNS. The growth with SF-295 CNS is 60.2%; in the experiment on SF-539 CNS it was 41.1%; with UACC-257 melanoma, 20.8%; with M14 melanoma it was 15.4%; in the experiment with HCT-15 colon it was 37.6%; in the experiment with HT29 colon, 10.1%. Moreover, the growth with SNB-75 CNS is 61.9%; in the experiment with U251 CNS, 37.7%; with PC-3 prostate it was 59.9%; in the experiment with SK-MEL-5 melanoma, 54.1%; with UACC-62 melanoma, 21.1%; in the experiment with LOX IMVI melanoma, 25.7%. The growth in the experiment with SK-MEL-28 melanoma is 18.9%.
Regarding `COC(=O)[C@@H](OC)[C@@H]1Cc2cc3cc(OC4CC(OC5CC(O)C(O)C(C)O5)C(O)C(C)O4)c(C)c(O)c3c(O)c2C(=O)[C@H]1OC1CC(OC2CC(OC3CC(C)(O)C(O)C(C)O3)C(O)C(C)O2)C(O)C(C)O1` (stereo not given in full), the growth in the experiment with DU-145 prostate was 10.2%; in the experiment on K-562 leukemia, 4.16% (active); with MALME-3M melanoma, -58% (active); in the experiment on MDA-MB-231 breast it was -8.44% (active); in the experiment on RXF 393 renal it was -73% (active); in the experiment with SF-268 CNS, 3.86% (active). The growth with SF-295 CNS was -10.6% (active); in the experiment on SF-539 CNS, -41.6% (active); in the experiment with UACC-257 melanoma, -11.2% (active); in the experiment with M14 melanoma, -71.5% (active); with HCT-15 colon it was 7.16% (active); in the experiment on HT29 colon, 3.61% (active). The growth with SNB-75 CNS was -79.3% (active); with SNB-19 CNS it was 4.99% (active); in the experiment on U251 CNS, 2.62% (active); in the experiment on PC-3 prostate it was -23.3% (active); in the experiment with UACC-62 melanoma it was -58.5% (active); in the experiment with LOX IMVI melanoma, -24% (active). Also, the growth in the experiment on SK-MEL-28 melanoma is -38% (active).
`Nc1nc(N)c2nc(-c3cccc(O)c3)c(-c3cccc(O)c3)nc2n1`: the growth in the experiment with DU-145 prostate is 80.8%; in the experiment with K-562 leukemia it was 28.5%; in the experiment with MALME-3M melanoma, 91.3%; with MDA-MB-231 breast it was 96.5%; in the experiment on RXF 393 renal, 70.8%; in the experiment with SF-268 CNS, 58.2%. For the same compound, the growth with SF-295 CNS was 89.8%; with SF-539 CNS, 81.7%; with UACC-257 melanoma, 65.4%; in the experiment on M14 melanoma, 87.5%; in the experiment with HCT-15 colon, 92%; in the experiment on HT29 colon, 68%. For the same compound, the growth in the experiment on SNB-75 CNS is 39.9%; with SNB-19 CNS, 70.8%; in the experiment with U251 CNS, 71.6%; in the experiment on PC-3 prostate, 76.6%; with UACC-62 melanoma, 83%; in the experiment with LOX IMVI melanoma, 89.6%. The growth with SK-MEL-28 melanoma was 85.2%.
